Compound activity from PubChem BioAssay.
Compounds with a hit are over-represented: about 0.24% of the library has one in this group of screens.
mcGAS inh – mouse cGAS inhibition by luminescence; Q8C6L5; recombinant cGAS, Kinase-Glo ATP depletion luminescence; inhibition, % at 12.5 µM; 160,000 tested, 0.15% active; AID 1259399
Target sequence (Q8C6L5 whole entry, looked up): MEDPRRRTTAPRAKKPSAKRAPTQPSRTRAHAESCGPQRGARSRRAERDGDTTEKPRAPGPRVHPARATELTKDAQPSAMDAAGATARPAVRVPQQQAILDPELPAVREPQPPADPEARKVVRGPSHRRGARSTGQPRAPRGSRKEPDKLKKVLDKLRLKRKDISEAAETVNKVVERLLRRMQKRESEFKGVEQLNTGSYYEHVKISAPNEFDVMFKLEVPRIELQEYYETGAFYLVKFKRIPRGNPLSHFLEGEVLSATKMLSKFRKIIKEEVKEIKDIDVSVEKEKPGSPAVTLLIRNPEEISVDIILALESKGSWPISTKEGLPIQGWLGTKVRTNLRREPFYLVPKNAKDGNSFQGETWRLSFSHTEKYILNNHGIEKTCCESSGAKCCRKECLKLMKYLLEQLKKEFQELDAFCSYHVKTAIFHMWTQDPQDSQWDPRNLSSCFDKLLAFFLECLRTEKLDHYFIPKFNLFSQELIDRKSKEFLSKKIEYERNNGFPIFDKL
NPYLR7 agonist – mosquito NPYLR7 agonism. HEK293T NPYLR7/Galpha15, GCaMP6s calcium fluorescence. activation, % at 10 µM. 270,000 tested, 0.15% active. AID 1259423; in the data active means activation above about 40%
hcGAS inh – human cGAS inhibition; 290,000 tested, 0.081% active; Q8N884; AID 1259398; inhibition, % at 12.5 µM; recombinant h-cGAS, ATP depletion, Kinase-Glo luminescence
Of the large screens only hits and unclear results are named; the others gave an inactive call; ! = not active in a repeat. Unless noted, no stated cut-off is given here; in the data, active means inhibition above about 40%; inactive means the rest.

CCSc1nnc(NC(=O)Cc2ccc([N+](=O)[O-])cc2)s1	none
O=C(c1ccc(OC(F)F)cc1)N1CCOC(COCc2ccc(F)cc2Cl)C1 (centres undefined)	none
Cc1cnn(CCCNc2ccccc2S(=O)(=O)C(F)F)c1	none
O=C(CC1SC(=O)NC1=O)Oc1ccc(/C=C2\SC(=O)NC2=S)cc1 (centres undefined)	NPYLR7 agonist 158.4, hcGAS inh 43.7 (no result: mcGAS inh)
O=C(c1nccc2ccccc12)N1CCN(CC2CCCC2)CC1	NPYLR7 agonist 125.6 (no result: mcGAS inh)
COC(=O)Cn1c(=O)c2c(nc3n2CCN3c2cc(C)cc(C)c2)n(C)c1=O	none
CC(C)NC(=O)CCN(CC1CCCO1)C(=O)c1cc(-c2cccc(Cl)c2)on1 (centres undefined)	none (no result: NPYLR7 agonist)
C#CCn1c(O)c(N=NC(=O)CNC(=O)c2cccc(Br)c2)c2ccccc21	none (no result: mcGAS inh)
Cc1cc(C)nc(SCc2cc(=O)c(OC(=O)Cc3ccccc3)co2)n1	mcGAS inh 87
N#CCCSc1nc(-c2cccs2)cc(C(F)(F)F)c1C#N	none (no result: mcGAS inh)
COc1ccc(-c2cnn(CCC(N)=O)c2)c(C)c1	NPYLR7 agonist 47 (no result: mcGAS inh)
Cc1ccc2oc(-c3ccc(N)cc3)nc2c1	none
CCOC(=O)CCC(=O)Nc1nnc(SCc2cccc(C)c2)s1	none
C=CCN1C=CC(=CC=C(C#N)C#N)C=C1	NPYLR7 agonist 71.9 (no result: mcGAS inh)
Cc1ccnc(SCc2cc(=O)c(OC(=O)Cc3ccc(F)cc3)co2)n1	mcGAS inh 40
COc1cccc(C(CC(=O)O)c2c[nH]c3ccccc23)c1OC (centres undefined)	none (no result: mcGAS inh)
CC1(C)CC(c2[nH]cnc2-c2ccccc2)CCO1 (centres undefined)	NPYLR7 agonist 58 (no result: mcGAS inh)
C=CCNCC(=O)N1CCc2sccc2C1c1ccccc1 (centres undefined)	none (no result: mcGAS inh)
O=C1c2oc3ccc(Cl)cc3c(=O)c2C(c2ccccn2)N1c1ccccn1 (centres undefined)	none (no result: mcGAS inh)
COc1cc([N+](=O)[O-])cc(/C=C2/SC(=S)N(CC(=O)O)C2=O)c1O	none
O=C(O[C@@H]1Cc2c(O)cc(O)cc2O[C@@H]1c1cc(O)c(O)c(O)c1)c1cc(O)c(O)c(O)c1	hcGAS inh 73.4! (no result: mcGAS inh)
O=C(N=Nc1c(O)[nH]c2ccc(Br)cc12)c1ccccc1Cl	NPYLR7 agonist 72
O=C(O)CCn1c(O)c(C=C2C=Nc3ccccc32)sc1=S	NPYLR7 agonist 46.5
CC(=O)Nc1sc2c(c1-c1nc3ccccc3s1)CCN(Cc1ccccc1)C2	NPYLR7 agonist 196.8
Cc1ccc(-c2nc3scc(CCNS(=O)(=O)c4c(C)cc(C)cc4C)n3n2)cc1	none
COc1ccc(NC(=O)C(C)SC2=Nc3ccccc3CS2)cc1OC (centres undefined)	none (no result: mcGAS inh)
COCCN(Cc1ccc(OS(C)(=O)=O)cc1)C(=O)c1ccccc1Cl	none
NC(=NC1C2CC3CC(C2)CC1C3)Nc1ccc(I)cc1 (centres undefined)	NPYLR7 agonist 43 (no result: mcGAS inh)
Cc1ccc(NC(=O)CN(C)S(=O)(=O)c2ccc3c(c2)CC(=O)N3C)cc1	none
COC(=O)/C(C#N)=C/c1c(OC)[nH]c2ccccc12	none (no result: mcGAS inh)
CC(=O)C(C(C)=O)=c1cc(Nc2cccc(C)c2)c2c(O)c3ccccc3c3onc1c23	none (no result: mcGAS inh)
S=c1[nH]nc(-c2cc(-c3cccs3)nc3ccccc23)o1	hcGAS inh 76.8 (no result: mcGAS inh)
Cc1cccc(CC(=O)Oc2coc(CSc3nc(C)cc(C)n3)cc2=O)c1	none
CCn1c(=O)c2c(nc(/C=C/c3ccc(OC)c(OC)c3)n2C)n(CC)c1=O	NPYLR7 agonist 85
C=CCOc1c(I)cc(/C=N\NC(=O)COc2nc(C)cc(COC)c2C#N)cc1I	none
N#CC(=Cc1ccc(OC(F)F)cc1)C(=O)O	mcGAS inh 49
COc1cc(-c2nc3n(n2)C(c2ccc(O)cc2)C(C(N)=O)=C(C)N3)cc(OC)c1OC (centres undefined)	NPYLR7 agonist 51.2 (no result: mcGAS inh)
Cc1nnc(C(C)S(=O)(=O)Cc2nnnn2-c2ccc(Cl)cc2C(F)(F)F)o1 (centres undefined)	none (no result: mcGAS inh)
CCOC(=O)N1CCN(c2ccc(/C=C(\C#N)c3nc4ccccc4n3C)o2)CC1	NPYLR7 agonist 341.7 (no result: mcGAS inh)
COc1ccc(-n2ccnc2-c2cccc(OC)c2OC)cn1	none
COCCSc1nc2c(c(=O)n(C)c(=O)n2C)n1CCCc1ccccc1	none
O=C(O)CN1C(=O)/C(=C\c2cc([N+](=O)[O-])cc(Br)c2O)SC1=S	mcGAS inh 66.5, NPYLR7 agonist 81.1, hcGAS inh 50.7
Cc1ccnc(SCc2cc(=O)c(OC(=O)COc3ccc(F)cc3)co2)n1	none
Cc1ccc(S(=O)(=O)Nc2ccc(-c3cn4ccc(C)nc4n3)cc2)c(C)c1	none (no result: mcGAS inh)
O=c1cc(-c2ccccc2)oc2cc(O)cc(O)c12	none
Cc1cccc(C(=O)NC2CCN(c3ccccc3C(=O)NCc3ccccc3F)CC2)c1	none
COc1ccc2oc(=O)c(-c3nnc(Nc4cc(Cl)ccc4OC)s3)cc2c1	NPYLR7 agonist 55.8
Cc1cccn2c(=O)c(C(=O)NCc3ccccc3)c(O)nc12	none
Cc1cc(O)c(C=O)c(O)c1C(=O)O	hcGAS inh 56 (no result: mcGAS inh)
CCc1ccc(S(=O)(=O)NCc2nnnn2-c2cccc(F)c2)s1	none
CCN(CC)CCNc1nc2c(F)cccc2s1	none (no result: mcGAS inh)
CCN1CCN(Cc2c(O)ccc3c2O/C(=C\c2cc4cc(Br)ccc4o2)C3=O)CC1	NPYLR7 agonist 79.0
CC(C)(C)OC(=O)N(CCN)C1CCCCCC1	none (no result: mcGAS inh)
O=C1c2ccc(-c3nc4ccccc4c(=O)o3)cc2C(=O)N1c1ccc(Br)cc1	none
CO[C@@]1(NC(=O)CSCC#N)C(=O)N2C(C(=O)O)=C(CSc3nnnn3C)CSC21 (some centres undefined)	NPYLR7 agonist 49! (no result: mcGAS inh)
COc1ccccc1NC(=O)N1CCCN(c2nc(Cc3ccc(C)cc3)nc3onc(-c4cccnc4)c23)CC1	none
COc1cc(/C=C2\SC(=S)N(c3cccc(C(=O)O)c3)C2=O)ccc1O	NPYLR7 agonist 52
Cc1nc(CCNC(=O)c2cc(C(C)C)on2)sc1C	none (no result: mcGAS inh)
O=C1NC(=S)S/C1=C/c1cccc(O)c1	none (no result: mcGAS inh)
O=C(NN=Cc1ccccc1C(F)(F)F)c1cnccn1	mcGAS inh 55.2
Cc1ccc(-n2nc(C(=O)NCc3ccccn3)c(=O)n(Cc3ccccc3Cl)c2=O)cc1C	none
N#Cc1ccccc1NC(=O)Nc1ccc(N2CCOCC2)c(Cl)c1	none (no result: mcGAS inh)
COc1cc(NC(=O)Cc2cccc(F)c2)cc(OC)c1	none
CC(C)NC(=O)C(C#N)=Cc1ccc(O)cc1	none
CCCc1ccccc1N1C(=O)CSC1c1ccc(NC(=O)CCl)cc1 (centres undefined)	NPYLR7 agonist 41.8
Cc1cccc(Oc2nc3ccccn3c(=O)c2/C=C(\C#N)c2nc3ccccc3s2)c1	NPYLR7 agonist 89
O=[N+]([O-])c1c[n+]([O-])n(-c2ccc3c(c2)OCCO3)n1	none
O=C(Oc1cc(OC(=O)c2ccccc2)c2c(c1)O[C@H](c1ccc(OC(=O)c3ccccc3)c(OC(=O)c3ccccc3)c1)[C@@H](OC(=O)c1ccccc1)C2)c1ccccc1	none (no result: mcGAS inh)
COCc1c(Br)c(C)nc(OCC(=O)N/N=C\c2ccc(OCc3ccc([N+](=O)[O-])cc3)c(OC)c2)c1C#N	none
O=C(NN=Cc1ccccc1C(F)(F)F)c1ccco1	none
Cc1ccccc1Cn1c(CCNC(=O)c2ccco2)nc2ccccc21	none
OCc1nccn1-c1ccc(C(F)(F)F)cn1	none
COc1ccc(CCNC(=O)c2c(C)noc2-c2cccs2)cn1	mcGAS inh 68
CCOc1ccc(NC(=O)CSc2nc(-c3ccccc3)nc3c2c(=O)n(C)c(=O)n3C)cc1	none (no result: mcGAS inh)
